Consider 40 molecules from PubChem BioAssay (NCATS).

Records with an inconclusive call do not appear. Entries that show only a call come without a potency. Active and inactive are the calls of the source. The call rests on the fitted dose curve; in most records, active means well fitted cell-killing curve with a large enough effect; inconclusive means small, poorly fitted or top-dose-only effect, or effect the other way; inactive means flat fitted curve, though single readings scatter.
Potency means the concentration at half of the fitted maximal effect.

The subject of one experiment is CASKI. The experiment is described as follows: Primary qHTS to identify gynecologic anti-cancer compounds using libraries of approved drugs and bioactive compounds (AID 1345084). Further: nearly all actives have a fitted effect of over 55% in size. The note with it: Gynecologic cancer cell panel viability, ATPlite luminescence, 48 h; series mostly up to 57.5 µM. A digest of the protocol: (§1)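 In this quantitative HTS, cell killing is estimated from loss of ATP-dependent luciferase light. Cells see five compound concentrations over a 48 h exposure.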
(In general: In qHTS, concentration-response curves come from the screen itself.)
Take `CC1CC(=O)C2=C(C1)C1OC1C1(O)C2C(=O)c2cccc(O)c2C1O` (configuration not stated): the Potency entry is “inactive”.
Take `CCC(C)CC(=O)OC1C(=O)C(CO)=CC(O)C1C(C)C` (configuration not stated): the Potency was 28.2 µM (active).
In the case of `Cc1nc2ccc(CN(C)c3ccc(C(=O)NC(CCC(=O)O)C(=O)O)s3)cc2c(=O)[nH]1` (configuration not stated), the Potency entry is “inactive”.
In the case of `Cn1cc(-c2cnn3c(N)c(Br)c([C@@H]4CCCNC4)nc23)cn1`, the Potency entry was “inactive”.
For `N#C/C(=C1\Nc2ccccc2S1)c1ccnc(NCCc2cccnc2)n1`, the Potency entry was “inactive”.
Turning to `Cc1sc2c(c1C)C(c1ccc(Cl)cc1)=N[C@H](CC(=O)NCCCCNC(=O)COc1cccc3c1C(=O)N([C@H]1CCC(=O)NC1=O)C3=O)c1nnc(C)n1-2`, the Potency entry was “inactive”.
On the same count and under the same terms, the value for `C/C(=C\Cc1c(O)c(Cl)c(C)c(C=O)c1O)CC/C=C(\C)[C@H]1CC(=O)C(C)(C)O1` was “inactive”.

The test system of the next experiment is Es-2. The description is as above. The note with it: Gynecologic cancer cell panel viability, ATPlite luminescence, 48 h; series mostly up to 57.5 µM. A digest of the protocol: as §1
(In general: ATP-based viability assays read luminescence as a measure of living cells.)
With `Fc1ccc(CN2CCC(Nc3ccc(C(F)(F)F)nn3)CC2)cc1F`, the Potency result is “inactive”.
Still for that read-out and setting: the value for `Cc1nc(N2CCN(C(=O)c3ccco3)CC2)c2c3c(sc2n1)CCCC3` was “inactive”.
Same read-out and setting: the entry for `CC(F)(F)CN1CCOc2c(nn(-c3ccccc3Cl)c2-c2ccc(Cl)cc2)C1=O` is “inactive”.
For the molecule `C=CC(=O)N1CCCC(n2nc(-c3ccc(Oc4ccccc4)cc3)c3c(N)ncnc32)C1` (configuration not stated), the Potency result is “inactive”.
For `NCC1CCN(c2nccc(-c3ccc4ccccc4c3)n2)CC1`, the Potency result was “inactive”.
For `OC1CCC(Nc2nc(-c3ccccc3)nc3[nH]ccc23)CC1` (configuration not stated), the Potency result was “inactive”.
Regarding `COC(=O)CC1OC(C)C2=C(O)c3c(O)cccc3C(=O)C23OC13` (configuration not stated), the Potency is 10 µM (active).
`Cn1ncc(Cl)c1-c1cc(C(=O)N[C@H](CN)Cc2ccc(F)c(F)c2)sc1Cl`: the Potency result is “inactive”.
Consider `COC1CC(=O)C23C(=O)NC(Cc4c[nH]c5ccccc45)C2C(C)C2(C)OC2C3/C=C/CC(C)CC1O` (configuration not stated), for which the Potency result is “inactive”.
As for `Nc1ncnc2c1nc(Cl)n2C1OC2COP(=O)(O)OC2C1O` (configuration not stated), the Potency is 10 µM (active).
Same read-out and setting: the value for `COc1ccc(C[C@H]2COC(=O)[C@@H]2Cc2ccc(O[C@@H]3O[C@H](CO)[C@@H](O)[C@H](O)[C@H]3O)c(OC)c2)cc1OC` was “inactive”.
Turning to `O=C(C1CCCCC1)N(CCN1CCN(c2ccccc2O)CC1)c1ccccn1`, the Potency entry is “inactive”.
Turning to `COC1=CC(=O)C[C@@H](C)[C@@]12Oc1c(Cl)c(OC)cc(OC)c1C2=O`, the Potency entry was “inactive”.
Turning to `CC(C)c1ccc(NC(=O)c2cccs2)c(-c2nc3ccccc3[nH]c2=O)c1`, the Potency result was “inactive”.
Still for that read-out and setting: the value for `C=C[C@@]1(C)CCC2C(=CCC3[C@]2(C)CCC[C@@]3(C)C(=O)O)C1` (some centres not stated) was “inactive”; that for `CCCSc1nc(N[C@@H]2C[C@H]2c2ccc(F)c(F)c2)c2nnn([C@@H]3C[C@H](OCCO)[C@@H](O)[C@H]3O)c2n1` was “inactive”.
Still for that read-out and setting: the value for `Cc1cc(C(C)Nc2ccccc2C(=O)O)c2nc(N3CCOCC3)cc(=O)n2c1` (configuration not stated) was “inactive”; that for `FC(F)(F)c1ccccc1-c1cc(C(F)(F)F)c2nc(C3=NOC4(CCCCC4)C3)[nH]c2c1` was “inactive”; that for `Cc1cc(OCCCS(C)(=O)=O)cc(C)c1-c1cccc(COc2ccc(C3=CC(=O)NS3=O)cc2)c1` (configuration not stated) was “inactive”.
The same measure, in the same setting: the value for `Cn1c(=O)c(F)c(Nc2ccc(I)cc2F)c2c(=O)n(CC(O)CO)cnc21` (configuration not stated) was 3.16 µM (active); that for `CCCn1ncc(CN2CCCC(C(=O)c3cccc(OC(C)C)c3)C2)c1C` (configuration not stated) was “inactive”.
For `C[C@H](Oc1cc(-n2cnc3ccc(CN4CCN(C)CC4)cc32)sc1C(N)=O)c1ccccc1C(F)(F)F`, the Potency is 11.2 µM (active).
For `COc1cc2ncnc(Nc3ccc(O)c(Br)c3)c2cc1OC`, the Potency entry is “inactive”.
Take `Nc1nc2c(ncn2C2OC3COP(=O)(O)OC3C2O)c(=O)[nH]1` (configuration not stated): the Potency entry is “inactive”.
On the same count and under the same terms, the entry for `CC1(C)SCCN(S(=O)(=O)c2ccc(Oc3ccncc3)cc2)[C@H]1C(=O)NO` is “inactive”; for `CC(O)(C(=O)C1CC1(CO)COC1OC(CO)C(O)C(O)C1O)C1C(O)CC2C3CC=C4CC(O)CC(O)C4(C)C3C(O)CC21C` (configuration not stated) it is 0.891 µM (active).

Another experiment has as its system HeLa. The experiment is described as above. The note with it: Gynecologic cancer cell panel viability, ATPlite luminescence, 48 h; series mostly up to 57.5 µM. In short, it runs like this:
as §1
`Fc1ccc(CN2CCC(Nc3ccc(C(F)(F)F)nn3)CC2)cc1F`: the Potency entry was “inactive”.
The same measure, in the same setting: the entry for `Cc1nc(N2CCN(C(=O)c3ccco3)CC2)c2c3c(sc2n1)CCCC3` is “inactive”; for `CC(F)(F)CN1CCOc2c(nn(-c3ccccc3Cl)c2-c2ccc(Cl)cc2)C1=O` it is “inactive”; for `C=CC(=O)N1CCCC(n2nc(-c3ccc(Oc4ccccc4)cc3)c3c(N)ncnc32)C1` (configuration not stated) it is “inactive”.
For `CN(C)c1cccc(Oc2cnc(Nc3cccc(O)c3)nc2)c1`, the Potency result is “inactive”.
Still for that read-out and setting: the value for `CN1CCC(NC(=O)c2cc(-c3c(O)cc(O)cc3Oc3ccc([N+](=O)[O-])cc3)on2)CC1` was “inactive”; that for `NCC1CCN(c2nccc(-c3ccc4ccccc4c3)n2)CC1` was 14.1 µM (active); that for `O=C(Nc1nc2cc(C(F)(F)F)cc(NC3CC3)n2n1)c1cccnc1` was 12.6 µM (active).
Still for that read-out and setting: the entry for `OC1CCC(Nc2nc(-c3ccccc3)nc3[nH]ccc23)CC1` (configuration not stated) is “inactive”; for `Cn1ncc(Cl)c1-c1cc(C(=O)N[C@H](CN)Cc2ccc(F)c(F)c2)sc1Cl` it is “inactive”.
For `Nc1ncnc2c1nc(Cl)n2C1OC2COP(=O)(O)OC2C1O` (configuration not stated), the Potency was 11.2 µM (active).
On the same count and under the same terms, the entry for `COc1ccc(C[C@H]2COC(=O)[C@@H]2Cc2ccc(O[C@@H]3O[C@H](CO)[C@@H](O)[C@H](O)[C@H]3O)c(OC)c2)cc1OC` is “inactive”; for `CCC(CC)C(c1ccc(Nc2nc3ccccc3s2)cc1)n1cncn1` (configuration not stated) it is 35.5 µM (active); for `O=C(C1CCCCC1)N(CCN1CCN(c2ccccc2O)CC1)c1ccccn1` it is “inactive”.
In the case of `C/C1=C\[C@@H](C)C[C@@H](C)[C@@H](Cc2cnco2)OC(=O)/C(C)=C/[C@@H](C)C[C@@H](C)[C@@H](Cc2cnco2)OC1=O`, the Potency result was “inactive”.
As for `CC(C)c1ccc(NC(=O)c2cccs2)c(-c2nc3ccccc3[nH]c2=O)c1`, the Potency result is “inactive”.
On the same count and under the same terms, the entry for `C=C[C@@]1(C)CCC2C(=CCC3[C@]2(C)CCC[C@@]3(C)C(=O)O)C1` (some centres not stated) is “inactive”; for `CCCSc1nc(N[C@@H]2C[C@H]2c2ccc(F)c(F)c2)c2nnn([C@@H]3C[C@H](OCCO)[C@@H](O)[C@H]3O)c2n1` it is “inactive”.
Regarding `Cc1cc(C(C)Nc2ccccc2C(=O)O)c2nc(N3CCOCC3)cc(=O)n2c1` (configuration not stated), the Potency result was “inactive”.
On the same count and under the same terms, the entry for `FC(F)(F)c1ccccc1-c1cc(C(F)(F)F)c2nc(C3=NOC4(CCCCC4)C3)[nH]c2c1` is “inactive”; for `Cn1c(=O)c(F)c(Nc2ccc(I)cc2F)c2c(=O)n(CC(O)CO)cnc21` (configuration not stated) it is “inactive”; for `CCCn1ncc(CN2CCCC(C(=O)c3cccc(OC(C)C)c3)C2)c1C` (configuration not stated) it is “inactive”.
For the molecule `Cn1ncnc1[C@H]1c2n[nH]c(=O)c3cc(F)cc(c23)N[C@@H]1c1ccc(F)cc1`, the Potency result is “inactive”.
Same read-out and setting: the value for `CC(C)(O)C1Cc2c(ccc(C(=O)CCc3ccccc3)c2O)O1` (configuration not stated) was 10 µM (active); that for `C[C@H](Oc1cc(-n2cnc3ccc(CN4CCN(C)CC4)cc32)sc1C(N)=O)c1ccccc1C(F)(F)F` was 5.01 µM (active); that for `COc1cc2ncnc(Nc3ccc(O)c(Br)c3)c2cc1OC` was “inactive”.
Still for that read-out and setting: the entry for `Nc1nc2c(ncn2C2OC3COP(=O)(O)OC3C2O)c(=O)[nH]1` (configuration not stated) is “inactive”; for `CC1(C)SCCN(S(=O)(=O)c2ccc(Oc3ccncc3)cc2)[C@H]1C(=O)NO` it is “inactive”; for `CC(O)(C(=O)C1CC1(CO)COC1OC(CO)C(O)C(O)C1O)C1C(O)CC2C3CC=C4CC(O)CC(O)C4(C)C3C(O)CC21C` (configuration not stated) it is 1.41 µM (active).
